# ± gives the standard deviation of the averaged measurements.
# Columns and labels:
# Experiment in all cases: promoter activity interaction Z-score (Lux/OD deviation from empty-vector control); higher = stronger promoter induction by the compound
# [1] = tested on: E. coli BW25113 acrABp lux reporter
# How it was run: (§1)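 At 37°C, E. coli BW25113 reporter cultures in 40 µl LB Lennox in 384-well plates were read for OD600 and luminescence every 30 min for 12 h. Windows were 0–8 h for wild type and 1–9 h for deletion strains, and wells under 10% of the median growth value were removed. The score is the Z-transformed residual of growth-normalised luminescence against a control fit.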
# [2] = tested on: E. coli BW25113 micFp lux reporter
# How it was run: as §1
# [3] = tested on: E. coli BW25113 ompFp lux reporter
# How it was run: as §1
# [4] = tested on: E. coli BW25113 robp lux reporter
# How it was run: as §1
# [5] = tested on: E. coli BW25113 soxSp lux reporter
# How it was run: as §1
# [6] = tested on: E. coli BW25113 tolCp lux reporter
# How it was run: as §1
# [7] = 2.4 µg/ml, genetic background: wild type
# [8] = 2.4 µg/ml, genetic background: ΔmarA
# [9] = 2.4 µg/ml, genetic background: Δrob
# [10] = 2.4 µg/ml, genetic background: ΔsoxS
# [11] = 4.8 µg/ml, genetic background: wild type
# [12] = 4.8 µg/ml, genetic background: ΔmarA
# [13] = 4.8 µg/ml, genetic background: Δrob
# [14] = 4.8 µg/ml, genetic background: ΔsoxS
# [15] = 9.5 µg/ml, genetic background: wild type
# [16] = 9.5 µg/ml, genetic background: ΔmarA
# [17] = 9.5 µg/ml, genetic background: Δrob
# [18] = 9.5 µg/ml, genetic background: ΔsoxS
# [19] = 19 µg/ml, genetic background: wild type
# [20] = 19 µg/ml, genetic background: ΔmarA
# [21] = 19 µg/ml, genetic background: Δrob
# [22] = 19 µg/ml, genetic background: ΔsoxS
smiles,measurement,setting,value
CO[C@@H]1[C@@H](OC(N)=O)[C@@H](O)[C@H](Oc2ccc3c(O)c(NC(=O)c4ccc(O)c(CC=C(C)C)c4)c(=O)oc3c2C)OC1(C)C [Novobiocin],promoter activity interaction Z-score,[1]; [7],0.244 ± 0.011
same,promoter activity interaction Z-score,[1]; [8],-0.347 ± 1.3
same,promoter activity interaction Z-score,[1]; [9],0.848 ± 0.4
same,promoter activity interaction Z-score,[1]; [10],0.546 ± 0.036
same,promoter activity interaction Z-score,[1]; [11],0.442 ± 0.43
same,promoter activity interaction Z-score,[1]; [12],0.136 ± 0.95
same,promoter activity interaction Z-score,[1]; [13],1.49 ± 0.32
same,promoter activity interaction Z-score,[1]; [14],0.39 ± 0.16
same,promoter activity interaction Z-score,[1]; [15],0.927 ± 0.17
same,promoter activity interaction Z-score,[1]; [16],-0.164 ± 0.91
same,promoter activity interaction Z-score,[1]; [17],1.06 ± 0.42
same,promoter activity interaction Z-score,[1]; [18],1.16 ± 0.38
same,promoter activity interaction Z-score,[1]; [19],2.99 ± 1.6
same,promoter activity interaction Z-score,[1]; [20],0.0115
same,promoter activity interaction Z-score,[1]; [21],10.3 ± 1.3
same,promoter activity interaction Z-score,[1]; [22],4.62 ± 1.6
same,promoter activity interaction Z-score,[2]; [7],-0.408 ± 0.09
same,promoter activity interaction Z-score,[2]; [8],0.0296 ± 0.17
same,promoter activity interaction Z-score,[2]; [9],0.145 ± 0.073
same,promoter activity interaction Z-score,[2]; [10],-0.147 ± 0.056
same,promoter activity interaction Z-score,[2]; [11],0.134 ± 0.14
same,promoter activity interaction Z-score,[2]; [12],0.213 ± 0.017
same,promoter activity interaction Z-score,[2]; [13],0.0635 ± 0.05
same,promoter activity interaction Z-score,[2]; [14],-0.119 ± 0.12
same,promoter activity interaction Z-score,[2]; [15],0.284 ± 0.49
same,promoter activity interaction Z-score,[2]; [16],0.421 ± 0.17
same,promoter activity interaction Z-score,[2]; [17],0.245 ± 0.24
same,promoter activity interaction Z-score,[2]; [18],0.14 ± 0.16
same,promoter activity interaction Z-score,[2]; [19],1.5406 ± 0.00073
same,promoter activity interaction Z-score,[2]; [20],0.113 ± 0.18
same,promoter activity interaction Z-score,[2]; [21],-0.174 ± 0.2
same,promoter activity interaction Z-score,[2]; [22],1.4 ± 0.62
same,promoter activity interaction Z-score,[3]; [7],0.0673 ± 0.21
same,promoter activity interaction Z-score,[3]; [8],-0.291 ± 0.042
same,promoter activity interaction Z-score,[3]; [9],0.21 ± 0.083
same,promoter activity interaction Z-score,[3]; [10],-0.226 ± 0.19
same,promoter activity interaction Z-score,[3]; [11],0.318 ± 0.29
same,promoter activity interaction Z-score,[3]; [12],-0.339 ± 0.52
same,promoter activity interaction Z-score,[3]; [13],0.165 ± 0.0019
same,promoter activity interaction Z-score,[3]; [14],0.0876 ± 0.53
same,promoter activity interaction Z-score,[3]; [15],-0.446 ± 0.54
same,promoter activity interaction Z-score,[3]; [16],-1.53 ± 0.12
same,promoter activity interaction Z-score,[3]; [17],-1.13 ± 0.89
same,promoter activity interaction Z-score,[3]; [18],-0.424 ± 0.61
same,promoter activity interaction Z-score,[3]; [19],-1.63 ± 0.2
same,promoter activity interaction Z-score,[3]; [20],-1.87 ± 0.17
same,promoter activity interaction Z-score,[3]; [21],-2.05 ± 0.56
same,promoter activity interaction Z-score,[3]; [22],-1.87 ± 0.47
same,promoter activity interaction Z-score,[4]; [7],0.51 ± 0.35
same,promoter activity interaction Z-score,[4]; [8],0.679 ± 0.23
same,promoter activity interaction Z-score,[4]; [9],1.25 ± 0.25
same,promoter activity interaction Z-score,[4]; [10],0.985 ± 1.4
same,promoter activity interaction Z-score,[4]; [11],1.19 ± 0.16
same,promoter activity interaction Z-score,[4]; [12],1.57 ± 0.17
same,promoter activity interaction Z-score,[4]; [13],1.21 ± 0.23
same,promoter activity interaction Z-score,[4]; [14],1.76 ± 1.1
same,promoter activity interaction Z-score,[4]; [15],0.92 ± 0.12
same,promoter activity interaction Z-score,[4]; [16],1.41 ± 0.34
same,promoter activity interaction Z-score,[4]; [17],1.08 ± 0.13
same,promoter activity interaction Z-score,[4]; [18],1.88 ± 0.47
same,promoter activity interaction Z-score,[4]; [19],2.49 ± 0.18
same,promoter activity interaction Z-score,[4]; [20],2.71 ± 1.5
same,promoter activity interaction Z-score,[4]; [21],2.7 ± 1.2
same,promoter activity interaction Z-score,[4]; [22],2.56 ± 1.5
same,promoter activity interaction Z-score,[5]; [7],-0.136 ± 0.025
same,promoter activity interaction Z-score,[5]; [8],-0.0396 ± 0.014
same,promoter activity interaction Z-score,[5]; [9],0.132 ± 0.012
same,promoter activity interaction Z-score,[5]; [10],-0.0347 ± 0.41
same,promoter activity interaction Z-score,[5]; [11],0.0479 ± 0.082
same,promoter activity interaction Z-score,[5]; [12],-0.0499 ± 0.0013
same,promoter activity interaction Z-score,[5]; [13],0.0442 ± 0.016
same,promoter activity interaction Z-score,[5]; [14],0.0803 ± 0.2
same,promoter activity interaction Z-score,[5]; [15],-0.193 ± 0.16
same,promoter activity interaction Z-score,[5]; [16],-0.125 ± 0.18
same,promoter activity interaction Z-score,[5]; [17],0.00176 ± 0.065
same,promoter activity interaction Z-score,[5]; [18],0.0899 ± 0.22
same,promoter activity interaction Z-score,[5]; [19],-0.00867 ± 0.13
same,promoter activity interaction Z-score,[5]; [20],-0.000878 ± 0.32
same,promoter activity interaction Z-score,[5]; [21],-0.0162 ± 0.056
same,promoter activity interaction Z-score,[5]; [22],0.304 ± 0.35
same,promoter activity interaction Z-score,[6]; [7],0.183 ± 0.43
same,promoter activity interaction Z-score,[6]; [8],0.192 ± 0.74
same,promoter activity interaction Z-score,[6]; [9],0.95 ± 0.16
same,promoter activity interaction Z-score,[6]; [10],-0.793 ± 0.74
same,promoter activity interaction Z-score,[6]; [11],0.878 ± 0.85
same,promoter activity interaction Z-score,[6]; [12],1.47 ± 0.72
same,promoter activity interaction Z-score,[6]; [13],0.512 ± 0.0012
same,promoter activity interaction Z-score,[6]; [14],0.453 ± 0.65
same,promoter activity interaction Z-score,[6]; [15],0.713 ± 0.2
same,promoter activity interaction Z-score,[6]; [16],1.93 ± 0.4
same,promoter activity interaction Z-score,[6]; [17],1.26 ± 0.14
same,promoter activity interaction Z-score,[6]; [18],0.497 ± 0.4
same,promoter activity interaction Z-score,[6]; [19],1.73 ± 1.4
same,promoter activity interaction Z-score,[6]; [20],0.8 ± 2.4
same,promoter activity interaction Z-score,[6]; [21],2.44 ± 0.49
same,promoter activity interaction Z-score,[6]; [22],2 ± 0.17

# Source: the supplement of paper PMC12282887
